Test results published in PubChem BioAssay (NCI).
This is part of a sample that, as a whole, favours compounds with a hit. Of some 79,000 tested, about 15% had one in any assay. Active and inactive are the calls of the source. No stated cut-off is given here; in the data, active means growth inhibition above about 70%; inactive means the rest.

Columns and labels:
[1] = NCI Yeast Anticancer Drug Screen. Data for the rad52 strain (AID 147);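 further: 0% = growth of vehicle-treated control cultures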; conditions: S. cerevisiae rad52 mutant growth inhibition, stronger effect = higher value
How it was run: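 DNA repair-defective yeast; compound exposure; growth scored against vehicle controls.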

[2] = NCI Yeast Anticancer Drug Screen. Data for the wt1 strain (AID 149);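 further: 0% = growth of vehicle-treated wt1 cultures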; conditions: S. cerevisiae wt1 strain (SPY 50644) growth inhibition, stronger effect = higher value
How it was run: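 Growth inhibition read against vehicle controls after compound exposure of the wt1 yeast strain.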

[3] = NCI Yeast Anticancer Drug Screen. Data for the rad50EPP+ strain (AID 151);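 further: 0% = growth of vehicle-treated control cultures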; conditions: S. cerevisiae rad50 mutant strain, stronger effect = higher value
How it was run: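 rad50EPP+ yeast treated with test compounds. Readout: growth vs vehicle control.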

[4] = NCI Yeast Anticancer Drug Screen. Data for the rad50 strain (AID 155);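 further: 0% = growth of vehicle-only cultures of the same strain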; conditions: S. cerevisiae rad50 strain growth inhibition, stronger effect = higher value
How it was run: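 Readout: growth inhibition relative to vehicle-treated cultures. Compound exposure was carried out in a genetically defined yeast strain deficient in DNA damage repair.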

[5] = NCI Yeast Anticancer Drug Screen. Data for the mec2-1 strain (AID 157); conditions: S. cerevisiae mec2-1 strain, stronger effect = higher value
How it was run: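 Growth inhibition is read against vehicle-treated controls after compound exposure of the mec2-1 yeast strain, which is defective in DNA damage repair or cell cycle control.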

[6] = NCI Yeast Anticancer Drug Screen. Data for the rad14 strain (AID 159);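 further: 0% = growth of vehicle-treated control cultures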; conditions: S. cerevisiae rad14 strain growth inhibition, stronger effect = higher value
How it was run: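 Growth inhibition vs vehicle controls; genetically altered yeast strain (DNA damage repair defect) treated with test compounds.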

[7] = NCI Yeast Anticancer Drug Screen. Data for the sgs1 mgt1 strain (AID 161);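 further: 0% = growth of cultures given vehicle only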; conditions: S. cerevisiae sgs1 mgt1 strain, stronger effect = higher value
How it was run: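 Compounds are added to genetically altered yeast, and growth is compared with cultures given vehicle alone to give percent inhibition.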

[8] = NCI Yeast Anticancer Drug Screen. Data for the CLN2oe strain (AID 163);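 further: 0% = growth of vehicle-only control cultures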; conditions: S. cerevisiae CLN2oe strain, stronger effect = higher value
How it was run: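 Compound-treated yeast; growth vs vehicle ctrl = % inhibition. Genetically altered strain (cell-cycle control).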

[9] = NCI Yeast Anticancer Drug Screen. Data for the cln2 rad14 strain (AID 165);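 further: 0% = growth equal to vehicle treated cultures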; conditions: S. cerevisiae cln2 rad14 strain, stronger effect = higher value
How it was run: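 Growth inhibition, relative to vehicle-treated controls, is the read-out. The test organism is a yeast strain with defined genetic alterations, cln2 rad14.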

[10] = NCI Yeast Anticancer Drug Screen. Data for the wt2 strain (AID 169);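 further: 0% = growth of vehicle-treated yeast cultures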; conditions: S. cerevisiae wt2 strain growth inhibition, stronger effect = higher value
How it was run: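 Compound exposure of yeast; growth compared with vehicle controls; inhibition reported.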

[11] = NCI Yeast Anticancer Drug Screen. Data for the sgs1 strain (AID 173);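 further: 0% = growth of vehicle-only control cultures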; conditions: S. cerevisiae sgs1 mutant, stronger effect = higher value
How it was run: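 Compounds applied to genetically altered yeast; growth compared with vehicle-treated cultures to give % inhibition.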

[12] = NCI Yeast Anticancer Drug Screen. Data for the mlh1 rad18 strain (AID 175); conditions: S. cerevisiae mlh1 rad18 strain growth inhibition, stronger effect = higher value
How it was run: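 Cells of a genetically altered yeast strain, deficient in DNA damage repair, were treated with compound. Their growth was then compared with that of vehicle-treated cultures to give inhibition.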

[13] = NCI Yeast Anticancer Drug Screen. Data for the rad18 strain (AID 177); conditions: S. cerevisiae rad18 mutant growth inhibition, stronger effect = higher value
How it was run: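 Compounds are applied to a repair-deficient yeast strain, and growth is compared with that of vehicle-treated cultures to give percent inhibition.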

[14] = NCI Yeast Anticancer Drug Screen. Data for the bub3 strain (AID 167); conditions: S. cerevisiae bub3 mutant strain, stronger effect = higher value
How it was run: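 Readout: yeast growth inhibition, expressed relative to vehicle-only wells. The test organism is a mutant strain from a panel with lesions in DNA repair or checkpoint genes.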

[15] = NCI Yeast Anticancer Drug Screen. Data for the mlh1 strain (AID 171);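 further: 0% = growth of vehicle-treated control cultures of the same strain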; conditions: S. cerevisiae mlh1 strain growth inhibition, stronger effect = higher value
How it was run: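 Compounds are applied to a genetically altered yeast strain, and its growth is compared with that of vehicle-treated cultures to give percent inhibition.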

[16] = at 5.0 µM (retest, dose inferred, filed as 0.5)
[17] = at 50.0 µM (retest, dose inferred, filed as 5.0)

Measured: growth inhibition

COC(=O)Oc1cc(Cl)c(Cl)cc1Cl
inactive: [1]; at 1.2 µM 0% | [1]; at 3.7 µM 0% | [1]; at 11.0 µM -1% | [1]; at 33.0 µM 4% | [1]; at 100.0 µM 9% | [2]; at 1.2 µM -1% | [2]; at 3.7 µM -2% | [2]; at 11.0 µM -3% | [2]; at 33.0 µM -4% | [2]; at 100.0 µM 0% | [3]; at 1.2 µM -1% | [3]; at 3.7 µM 0% | [3]; at 11.0 µM 7% | [3]; at 33.0 µM 2% | [3]; at 100.0 µM 1% | [4]; at 1.2 µM 0% | [4]; at 3.7 µM 0% | [4]; [16] 4% | [4]; at 11.0 µM -1% | [4]; at 33.0 µM 2% | [4]; [17] -5% | [4]; at 50.0 µM 30.8% | [4]; at 100.0 µM 10% | [5]; at 1.2 µM 0% | [5]; at 3.7 µM 4% | [5]; [16] -4% | [5]; at 11.0 µM 3% | [5]; at 33.0 µM 5% | [5]; [17] 23% | [5]; at 50.0 µM 21.4% | [5]; at 100.0 µM 8% | [6]; at 1.2 µM 0% | [6]; at 3.7 µM 0% | [6]; at 11.0 µM 2% | [6]; at 33.0 µM 5% | [6]; at 100.0 µM 9% | [7]; [16] 3% | [7]; [17] 1% | [7]; at 50.0 µM 30.1% | [8]; at 1.2 µM -4% | [8]; at 3.7 µM -3% | [8]; at 11.0 µM -7% | [8]; at 33.0 µM -6% | [8]; at 100.0 µM -4% | [9]; [16] 3% | [9]; [17] 52% | [9]; at 50.0 µM 22.6% | [10]; at 1.2 µM 0% | [10]; at 3.7 µM -2% | [10]; at 11.0 µM -2% | [10]; at 33.0 µM -2% | [10]; at 100.0 µM -1% | [11]; at 1.2 µM 0% | [11]; at 3.7 µM 0% | [11]; at 11.0 µM 1% | [11]; at 33.0 µM 3% | [11]; at 100.0 µM 10% | [12]; [16] 7% | [12]; [17] 19% | [12]; at 50.0 µM 11.8% | [13]; at 1.2 µM 0% | [13]; at 3.7 µM 5% | [13]; at 11.0 µM 6% | [13]; at 33.0 µM 9% | [13]; at 100.0 µM 20%

CN(C)/C=C/c1nnc([N+](=O)[O-])s1
active: [1]; at 100.0 µM 98% | [2]; at 100.0 µM 98% | [3]; at 100.0 µM 96% | [4]; at 33.0 µM 94% | [4]; [17] 90% | [4]; at 50.0 µM 95% | [4]; at 100.0 µM 97% | [5]; at 50.0 µM 76.2% | [5]; at 100.0 µM 90% | [6]; at 33.0 µM 79% | [6]; at 100.0 µM 99% | [8]; at 100.0 µM 97% | [14]; [17] 77% | [14]; at 50.0 µM 96% | [14]; at 100.0 µM 98% | [10]; at 100.0 µM 98% | [15]; at 100.0 µM 99% | [11]; at 100.0 µM 98% | [12]; [17] 77% | [12]; at 50.0 µM 89.8% | [13]; at 100.0 µM 97%
inactive: [1]; at 1.2 µM -2% | [1]; at 3.7 µM -3% | [1]; at 11.0 µM 5% | [1]; at 33.0 µM 28% | [2]; at 1.2 µM -7% | [2]; at 3.7 µM -8% | [2]; at 11.0 µM -10% | [2]; at 33.0 µM -1% | [3]; at 1.2 µM 1% | [3]; at 3.7 µM 12% | [3]; at 11.0 µM 35% | [3]; at 33.0 µM 65% | [4]; at 1.2 µM -8% | [4]; at 3.7 µM -3% | [4]; [16] -144% | [4]; at 11.0 µM 49% | [5]; at 1.2 µM 4% | [5]; at 3.7 µM 0% | [5]; [16] -48% | [5]; at 11.0 µM -6% | [5]; at 33.0 µM 1% | [5]; [17] 4% | [6]; at 1.2 µM -4% | [6]; at 3.7 µM 2% | [6]; at 11.0 µM 28% | [8]; at 1.2 µM -2% | [8]; at 3.7 µM -3% | [8]; at 11.0 µM -2% | [8]; at 33.0 µM 9% | [9]; [16] -63% | [9]; [17] -23% | [9]; at 50.0 µM 28.6% | [14]; at 1.2 µM -5% | [14]; at 3.7 µM -2% | [14]; [16] -65% | [14]; at 11.0 µM -3% | [14]; at 33.0 µM 6% | [10]; at 1.2 µM -1% | [10]; at 3.7 µM -1% | [10]; at 11.0 µM -2% | [10]; at 33.0 µM 7% | [15]; at 1.2 µM 5% | [15]; at 3.7 µM -8% | [15]; at 11.0 µM -1% | [15]; at 33.0 µM 41% | [11]; at 1.2 µM -2% | [11]; at 3.7 µM -4% | [11]; at 11.0 µM -1% | [11]; at 33.0 µM 24% | [12]; [16] -115% | [13]; at 1.2 µM 0% | [13]; at 3.7 µM 5% | [13]; at 11.0 µM 21% | [13]; at 33.0 µM 56%
